Dicer inh – inhibitors of human Dicer processing of pre-microRNA. Q9UPY3. cat-ELCCA pre-miR-21 Dicer processing, chemiluminescence; stronger effect = higher value. z-score at 25 µM. 47,000 tested, 6% active. AID 1347074; in the data active = z-score above about 3, passing the limit was not always enough;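 also: plate controls were vehicle for no effect and no enzyme for full effect; higher signal means more uncleaved substrate so more Dicer inhibition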
An asterisk follows results filed as active. The full list was thinned out, with hits kept by preference.

SMILES | Dicer inh
Cc1ccc(S/C=C(\C#N)S(=O)(=O)c2ccc(Cl)cc2)cc1 | -0.41
COc1ccc(NC(=S)N2N=C3c4ccccc4CCC3C2c2ccc(F)cc2)cc1 (stereo not given) | 0.71
Cc1cc(C)c(NC(=S)NCc2csc3ccccc23)c(C)c1 | 2.55
CC(=O)/C=C1/N(C)c2ccccc2C1(C)C | -0.51
O=c1c(O)c(-c2ccc(O)c(O)c2)oc2cc(O)cc(O)c12 | 0.32
CCn1cc(C(=O)O)c(=O)c2cc(F)c(N3CCNCC3)cc21 | -0.24
O=C(Nc1ccc(Cl)cc1)Nc1ncc(C(F)(F)F)cc1Cl | 0.65
O=c1c2ccccc2cnn1-c1ccc(F)cc1 | 0.98
COC(=O)c1sc(N(C)C)c(C#N)c1-c1ccccc1 | -0.43
CC(C)(C)c1ccc(C(=O)/C=c2\[nH]c(=O)/c(=C\c3cccs3)s2)cc1 | 3.38*
CCCCOC(=O)C(C)Oc1ccc2c(=O)c(-c3ccccc3)coc2c1 (stereo not given) | 1.21
COC(=O)C1=C(C(=O)OC)SC(=C2C(=S)C(C)(C)N(C(C)=O)c3cc(C)ccc32)S1 | 0.05
CN(CCc1ccccn1)Cc1ccccc1F | 1.33
CCOc1ccsc1NC(=O)Nc1ccc(OC(F)(F)F)cc1 | -1.4
CCCCc1cc(C)c2nc(-c3ccc(OC)c(OC)c3)cc(C(=O)O)c2c1 | -6.4
CN(C)CCC(=O)c1ccc2c(c1)OCCO2 | -0.03
O=C(CSc1nc2c(c(C(F)(F)F)n1)CCc1ccccc1-2)NCC1CCCO1 (stereo not given) | 0.48
Cc1[nH]c2ccccc2c1C1(O)C(=O)N(CCCc2ccccc2)c2ccccc21 (stereo not given) | 1.88
CN1C(=O)c2cccc3c(Br)c(N)cc(c23)C1=O | -1.03
COc1ccc(/C=C/c2nn3c(Cc4ccc(OC)cc4)nnc3s2)cc1 | 4.66*
CC(=O)Oc1ccc2c(c1)C(=O)c1cc(OC(C)=O)ccc1-2 | 6.17*
Cc1ccc(C)n1-c1cc([N+](=O)[O-])ccc1-n1ccnc1 | 0.09
Cc1[nH]n(-c2nc3ccccc3[nH]2)c(=O)c1C1OC(=O)c2ccccc21 (stereo not given) | 3.79*
FC(F)(F)c1cc(Nc2nc(-c3cc(-c4ccccc4)no3)cs2)cc(C(F)(F)F)c1 | 0.65
O=c1c2[nH]cnc2n(-c2ccccc2F)c(=O)n1Cc1ccccc1F | 0.16
SMILES | Dicer inh
CC(C)(C)c1ccc(-c2nc3cc(NC(=O)c4ccc([N+](=O)[O-])o4)ccc3o2)cc1 | 1.03
CSC(=NCCSCc1c(Cl)cccc1Cl)NC#N | -0.9
Cc1ccc(OCC(O)Cn2cnc3cc(C)c(C)cc32)cc1 (stereo not given) | 0.56
CCCOC(=O)C1=C(C)NC2=C(C(=O)CC(c3ccccc3OC)C2)C1c1coc2ccccc2c1=O (stereo not given) | 5.98*
O=S(=O)(c1ccc(Cl)cc1)n1ccc(C(F)(F)F)n1 | -0.4
CC(C)n1cc(-c2nc(-c3ccc(Cl)cc3)cs2)c(=O)n(Cc2ccccc2)c1=O | -0.66
O=C(CSc1nnc2ccccn12)Nc1cccc(-c2nc3ccccc3s2)c1 | -1.33
CCn1c(CN2c3ccccc3Sc3ccccc32)n[nH]c1=S | 0.6
COc1ccc(-c2c(Br)sc(S(C)(=O)=O)c2C#N)cc1 | -1.18
O=C(Cn1nc(-c2ccccc2)c2ccccc2c1=O)c1ccc(F)cc1 | -0.83
Cc1nnc(NC(=O)CCC(=O)O)s1 | 0.99
CCn1c(C(O)c2ccc(N(C)C)cc2)nc2ccccc21 (stereo not given) | 2.55
CCOC(=O)Nc1c(C(=O)OCC)[nH]c2ccc(OC)cc12 | 5.23*
COc1cc(C2SCc3cc(C)c(C)cc3CS2)ccc1O | 1.11
C#CC(O)(c1ccc(OC)cc1)c1ccccc1F (stereo not given) | 4.09*
CCCN1C(=O)C2(/C(=C(/O)c3ccccc3)C(=O)C(=O)N2CCCOC)c2ccccc21 (stereo not given) | 5.02*
CCN1C(=O)C2(/C(=C(/O)c3ccc(C)cc3)C(=O)C(=O)N2CCCN2CCOCC2)c2ccccc21 (stereo not given) | 2.24
CCOC(=O)c1sc(S(C)(=O)=O)c2c1CCCC2O (stereo not given) | -0.48
Cc1ccc(C2C3=C(CC(C)(C)CC3=O)Nc3ncnn32)cc1 (stereo not given) | 1.07
CCc1ccc(CN2CCN(C3CCCCC3)CC2)cc1 | 2.54
Cc1occc1-c1nnc(SCCC(=O)O)o1 | 1.42
O=C1c2cc3ccccc3cc2C(=O)C1c1ccccc1 | 3.98*
CCCCNCCn1cnc2c(N)ncnc21 | -3.14
CC1=CC(C)(C)N(C(=O)c2ccc(F)cc2)c2cc3c(cc21)OCO3 | 4.58*
CCOC(=O)c1ccc2c(c1)CC/C(=C\c1ccc(F)cc1)C2=O | -0.93
SMILES | Dicer inh
Brc1cccc(-c2nc3ccccc3[nH]2)c1 | 2.3
Cc1onc(-c2ccccc2)c1C(=O)NC1CCSC1=O (stereo not given) | -0.7
COc1ccc(N2CCCn3c2nc2c3c(=O)n(CC(=O)O)c(=O)n2C)cc1 | 0.11
O=C1CSC(=Nc2ccc(Cl)cc2)N1Cc1ccco1 | -0.33
Cn1c(SCC(=O)N=S(C)(=O)c2ccc(Cl)cc2)nnc1C(F)(F)F (stereo not given) | -0.67
O=C1c2ccccc2C(=O)N1CC1CN(CC(O)C(F)(F)F)CCO1 (stereo not given) | 0.07
Cc1oc2cc(O)cc(O)c2c(=O)c1-c1ccccc1 | 1.3
Clc1ccc(-c2nc3cc(NCc4cccs4)ccc3o2)cc1 | -0.22
FC(F)(F)c1cc(-c2cccc(Br)c2)nc2ncnn12 | 3.87*
CCOC(=O)c1cc(C#N)c(N2CCN(C(=O)c3ccc(Cl)cc3)CC2)nc1C(F)(F)F | -1.48
CC1CN(c2ccc(N)cc2C(=O)O)CC(C)O1 (stereo not given) | 0.91
O=C(Nc1cccc(C(F)(F)F)c1)Oc1ccc(F)cc1Cl | 0.94
Cn1nc(-c2ccccc2)cc1NC(=O)Nc1ccc(OC(F)(F)F)cc1 | -0.35
CSc1sc(Br)c(Cl)c1S(=O)(=O)C(C)C | -0.95
Clc1ccccc1-c1nnc2sc(/C=C/c3ccccc3)nn12 | 1.29
O=C(NCc1cccs1)c1cc2n(n1)C(C(F)(F)F)CC(c1ccc(F)cc1)N2 (stereo not given) | 1.17
CC(C)(C)C(=O)c1cn(CC(=O)O)c2ccccc12 | 0.33
CC1CCN(c2nc3ccccc3nc2SCC(=O)NC2CC2)CC1 | 3.08*
Cc1ccc2c(=O)c(C(=O)c3ccccc3)coc2c1 | 5.49*
O=C(O)C1=C(C(=O)Nc2ccccc2)CCCC1 | 0.14
Nc1ccccc1SC1CC(=O)N(c2ccc(Oc3ccccc3)cc2)C1=O (stereo not given) | 2.74
NN/C(=N\S(=O)(=O)c1ccc(-n2nc(C(F)(F)F)cc2-c2cccs2)cc1)N1CCCC1 | -1.75
O=C1CSC(=Nc2cc(Cl)cc(Cl)c2)N1Cc1cccs1 | 1.01
CSc1ccccc1NC(=O)Cn1nc([N+](=O)[O-])c(Br)c1C | -0.37
